17 compounds from ChEMBL document CHEMBL1961873, “Compounds: GSK PKIS; Assays: Nanosyn kinase panel” (2012) can be followed below.

Test [1] has as its target Leukocyte tyrosine kinase receptor (Homo sapiens) (UniProt P29376). To be noted: at 1 µM.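 Further: each value is the mean inhibition of LTK.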
In test [2] the target is Tyrosine-protein kinase Lyn (Homo sapiens) (UniProt P07948). The note with it: at 0.1 µM.
For test [3] the target is unchanged. To be noted: at 1 µM.
Test [4] has the same target. The note with it: at 0.1 µM. This is another data set of the same source.
For test [5] the target is unchanged. To be noted: at 1 µM. The source holds these as a separate data set.
Test [6] deals with T1, Tyrosine-protein kinase Mer (Homo sapiens) (UniProt Q12866).
T1 sequence (whole entry): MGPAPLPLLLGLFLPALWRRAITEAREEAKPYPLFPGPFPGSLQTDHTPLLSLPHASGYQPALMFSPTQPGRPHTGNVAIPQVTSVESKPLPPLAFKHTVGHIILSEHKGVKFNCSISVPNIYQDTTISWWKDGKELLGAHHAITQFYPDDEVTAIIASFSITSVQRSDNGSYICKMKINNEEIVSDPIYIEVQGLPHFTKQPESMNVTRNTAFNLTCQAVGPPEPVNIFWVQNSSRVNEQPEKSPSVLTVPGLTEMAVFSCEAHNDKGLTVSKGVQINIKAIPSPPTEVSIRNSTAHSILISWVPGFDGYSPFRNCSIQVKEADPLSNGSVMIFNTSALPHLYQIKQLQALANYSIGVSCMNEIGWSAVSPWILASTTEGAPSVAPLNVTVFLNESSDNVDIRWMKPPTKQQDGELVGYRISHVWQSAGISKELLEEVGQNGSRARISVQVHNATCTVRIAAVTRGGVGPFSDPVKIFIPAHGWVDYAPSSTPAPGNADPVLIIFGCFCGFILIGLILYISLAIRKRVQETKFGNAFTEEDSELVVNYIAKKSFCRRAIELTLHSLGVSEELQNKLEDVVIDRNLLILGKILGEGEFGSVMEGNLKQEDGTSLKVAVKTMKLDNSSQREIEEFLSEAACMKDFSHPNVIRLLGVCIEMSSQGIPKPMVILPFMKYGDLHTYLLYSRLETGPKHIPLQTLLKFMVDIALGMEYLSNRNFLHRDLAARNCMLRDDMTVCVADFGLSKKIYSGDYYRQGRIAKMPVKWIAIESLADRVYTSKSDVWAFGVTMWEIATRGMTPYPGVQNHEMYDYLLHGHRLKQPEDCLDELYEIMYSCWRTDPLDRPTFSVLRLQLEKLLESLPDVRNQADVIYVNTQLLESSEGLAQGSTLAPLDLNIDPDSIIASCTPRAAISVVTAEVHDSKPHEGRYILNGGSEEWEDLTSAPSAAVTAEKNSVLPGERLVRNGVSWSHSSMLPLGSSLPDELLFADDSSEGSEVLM
To be noted: at 0.1 µM.

In test [7] the target is T1, Tyrosine-protein kinase Mer (Homo sapiens). The note with it: at 1 µM.
The target in test [8] is Hepatocyte growth factor receptor (Homo sapiens) (UniProt P08581). The note with it: at 0.1 µM.
Hepatocyte growth factor receptor (Homo sapiens), sequence (P08581 whole entry): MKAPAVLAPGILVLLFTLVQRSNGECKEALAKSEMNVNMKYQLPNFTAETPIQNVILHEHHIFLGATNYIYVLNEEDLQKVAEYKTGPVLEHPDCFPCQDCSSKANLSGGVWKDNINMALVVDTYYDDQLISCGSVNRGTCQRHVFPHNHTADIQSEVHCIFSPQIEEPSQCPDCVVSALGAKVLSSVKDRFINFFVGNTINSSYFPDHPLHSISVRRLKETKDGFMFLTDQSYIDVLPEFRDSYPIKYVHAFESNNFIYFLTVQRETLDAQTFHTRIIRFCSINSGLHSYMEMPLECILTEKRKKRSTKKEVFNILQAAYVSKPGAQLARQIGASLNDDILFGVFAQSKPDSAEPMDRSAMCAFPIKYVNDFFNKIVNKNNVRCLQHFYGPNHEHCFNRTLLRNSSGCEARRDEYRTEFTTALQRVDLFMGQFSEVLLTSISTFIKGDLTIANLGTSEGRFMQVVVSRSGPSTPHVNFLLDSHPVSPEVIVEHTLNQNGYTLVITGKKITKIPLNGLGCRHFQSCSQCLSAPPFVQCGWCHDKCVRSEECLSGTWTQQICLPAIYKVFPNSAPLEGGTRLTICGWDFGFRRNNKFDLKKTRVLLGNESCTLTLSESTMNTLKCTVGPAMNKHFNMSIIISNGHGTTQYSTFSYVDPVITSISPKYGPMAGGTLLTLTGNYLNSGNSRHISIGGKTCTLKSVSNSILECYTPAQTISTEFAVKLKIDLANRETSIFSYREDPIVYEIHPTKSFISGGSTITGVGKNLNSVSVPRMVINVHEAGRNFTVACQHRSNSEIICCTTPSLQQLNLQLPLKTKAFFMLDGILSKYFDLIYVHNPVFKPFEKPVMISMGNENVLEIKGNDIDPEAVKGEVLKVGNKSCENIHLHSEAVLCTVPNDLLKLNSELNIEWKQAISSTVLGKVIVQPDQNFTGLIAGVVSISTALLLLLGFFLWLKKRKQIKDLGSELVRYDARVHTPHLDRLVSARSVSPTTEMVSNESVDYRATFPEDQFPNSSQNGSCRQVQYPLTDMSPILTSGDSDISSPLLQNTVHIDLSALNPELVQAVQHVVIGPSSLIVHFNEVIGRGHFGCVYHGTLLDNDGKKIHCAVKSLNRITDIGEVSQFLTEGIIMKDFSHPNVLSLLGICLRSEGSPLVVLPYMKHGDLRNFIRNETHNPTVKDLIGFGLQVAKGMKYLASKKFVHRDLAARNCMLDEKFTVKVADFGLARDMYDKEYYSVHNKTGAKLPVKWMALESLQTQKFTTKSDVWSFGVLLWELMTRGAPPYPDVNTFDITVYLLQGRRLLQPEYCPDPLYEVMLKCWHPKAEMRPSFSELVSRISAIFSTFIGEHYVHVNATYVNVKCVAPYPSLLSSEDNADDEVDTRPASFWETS
Test [9] shares this target. To be noted: at 1 µM.
The target of test [10] is T2, Muscle, skeletal receptor tyrosine-protein kinase (Homo sapiens) (UniProt O15146).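 Further: values are mean inhibition of MuSK from the GSK PKIS kinase screening panel.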
T2 sequence (whole entry): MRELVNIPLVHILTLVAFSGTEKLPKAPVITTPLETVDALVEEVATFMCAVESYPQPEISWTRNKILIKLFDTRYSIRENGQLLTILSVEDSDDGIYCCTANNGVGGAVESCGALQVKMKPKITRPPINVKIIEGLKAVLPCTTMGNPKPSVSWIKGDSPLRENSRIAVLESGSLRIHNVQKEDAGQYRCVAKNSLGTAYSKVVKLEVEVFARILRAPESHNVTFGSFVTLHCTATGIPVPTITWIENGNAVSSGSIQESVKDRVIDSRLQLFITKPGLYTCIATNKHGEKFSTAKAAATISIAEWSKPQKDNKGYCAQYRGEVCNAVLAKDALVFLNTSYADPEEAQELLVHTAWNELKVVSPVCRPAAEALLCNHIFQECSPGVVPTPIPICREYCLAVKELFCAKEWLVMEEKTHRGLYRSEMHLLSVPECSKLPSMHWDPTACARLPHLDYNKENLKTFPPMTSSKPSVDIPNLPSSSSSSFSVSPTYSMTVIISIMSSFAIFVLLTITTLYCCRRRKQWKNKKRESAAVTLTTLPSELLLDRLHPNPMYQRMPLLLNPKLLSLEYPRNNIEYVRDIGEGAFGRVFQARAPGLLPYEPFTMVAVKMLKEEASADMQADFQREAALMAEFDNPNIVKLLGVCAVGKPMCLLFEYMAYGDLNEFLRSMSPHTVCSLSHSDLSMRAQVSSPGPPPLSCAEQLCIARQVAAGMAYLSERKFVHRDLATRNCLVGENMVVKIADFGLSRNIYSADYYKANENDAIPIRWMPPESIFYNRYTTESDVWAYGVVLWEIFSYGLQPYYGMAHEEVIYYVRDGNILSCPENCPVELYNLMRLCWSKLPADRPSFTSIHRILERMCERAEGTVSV
The note with it: at 0.1 µM.

Tyrosine-protein kinase Lyn (Homo sapiens), sequence (P07948 2-512 limits assumed): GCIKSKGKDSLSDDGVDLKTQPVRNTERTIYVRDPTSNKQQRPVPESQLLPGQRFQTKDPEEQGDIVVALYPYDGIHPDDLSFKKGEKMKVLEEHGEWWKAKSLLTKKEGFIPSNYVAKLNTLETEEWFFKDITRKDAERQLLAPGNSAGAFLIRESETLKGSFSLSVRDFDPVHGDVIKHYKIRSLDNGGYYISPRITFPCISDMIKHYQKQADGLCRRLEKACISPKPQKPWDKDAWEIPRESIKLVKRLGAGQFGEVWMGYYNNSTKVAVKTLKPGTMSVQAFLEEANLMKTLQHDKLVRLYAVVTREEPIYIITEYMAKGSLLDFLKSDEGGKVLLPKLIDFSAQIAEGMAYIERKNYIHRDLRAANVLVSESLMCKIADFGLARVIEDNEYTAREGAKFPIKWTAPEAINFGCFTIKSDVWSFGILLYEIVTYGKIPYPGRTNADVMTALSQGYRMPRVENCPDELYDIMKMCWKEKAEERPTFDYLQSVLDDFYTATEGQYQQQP
Leukocyte tyrosine kinase receptor (Homo sapiens), sequence (P29376 whole entry): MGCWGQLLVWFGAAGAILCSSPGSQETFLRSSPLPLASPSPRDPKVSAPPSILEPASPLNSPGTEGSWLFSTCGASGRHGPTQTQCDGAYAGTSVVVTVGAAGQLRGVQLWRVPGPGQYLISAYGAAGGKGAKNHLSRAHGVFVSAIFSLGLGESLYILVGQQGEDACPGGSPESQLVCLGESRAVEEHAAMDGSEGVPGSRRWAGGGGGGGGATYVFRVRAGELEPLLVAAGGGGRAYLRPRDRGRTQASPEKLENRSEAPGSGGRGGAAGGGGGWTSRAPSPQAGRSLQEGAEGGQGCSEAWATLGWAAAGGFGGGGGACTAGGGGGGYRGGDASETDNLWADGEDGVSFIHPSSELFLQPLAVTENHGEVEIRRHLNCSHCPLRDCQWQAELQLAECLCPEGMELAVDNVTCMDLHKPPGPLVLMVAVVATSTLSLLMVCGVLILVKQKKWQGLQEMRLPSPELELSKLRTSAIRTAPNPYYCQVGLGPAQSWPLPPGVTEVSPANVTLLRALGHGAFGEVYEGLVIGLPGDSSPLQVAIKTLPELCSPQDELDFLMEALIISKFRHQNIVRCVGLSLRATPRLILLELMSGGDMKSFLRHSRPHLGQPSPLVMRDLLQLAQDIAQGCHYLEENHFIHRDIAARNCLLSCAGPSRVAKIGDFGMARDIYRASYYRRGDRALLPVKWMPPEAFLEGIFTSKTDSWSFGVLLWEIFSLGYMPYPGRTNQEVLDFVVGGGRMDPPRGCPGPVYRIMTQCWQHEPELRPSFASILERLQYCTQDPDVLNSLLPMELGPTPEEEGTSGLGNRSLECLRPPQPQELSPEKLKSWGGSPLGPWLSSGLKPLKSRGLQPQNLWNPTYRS

One may read the inhibition as the relative decrease from the control value, in per cent. On to `NC(=O)c1cccc(Nc2nccc(Nc3cccc4[nH]ncc34)n2)c1`, for which the inhibition in test [1] was 39%; in test [2], 58.5%; in test [3] it was 91.3%; in test [4], 52.3%; in test [5] it was 88.9%; in test [6], -0.28%. Also, the inhibition is 8.27% in test [7], -1.63% in [8], 4.73% in test [9] and 1.07% in test [10].

For `COc1ccc2cc(-c3c(-c4ccncc4)nc(-c4ccc([S+](C)[O-])cc4)n3C)ccc2c1` (stereo not given), the inhibition in test [1] came to 2.37%; in test [2] it was 2.95%; in test [3] it was 9.35%; in test [4], 1.98%; in test [5] it was 6.67%; in test [6] it was 0.48%. Also, the inhibition was 6.32% in test [7], 4.07% in test [8], -0.71% in test [9] and 1.76% in test [10].

For the compound `O=C1NC(=O)C(c2ccc(Cl)cc2)=C1Nc1ccc(Cl)c(C(=O)O)c1`, the inhibition in test [1] was -0.2%; in test [2], 0.02%; in test [3], -0.5%; in test [4] it was -2.02%; in test [5], -0.81%; in test [6], 1.27%. For the same compound, the inhibition is 0.08% in test [7], -1.14% in test [8], -0.38% in test [9] and -1.83% in test [10].

Consider `Fc1cccc(COc2ccc(Nc3ncnc4cc(-c5ccc[nH]5)sc34)cc2Cl)c1`, for which the inhibition came to 9.35% in test [1]; 2.95% in [2]; 7.02% in test [3]; 1.43% in test [4]; 4.65% in test [5]; 1.29% in [6]. The inhibition is 5.95% in [7], -0.09% in [8], 4.48% in test [9] and 1.3% in test [10].

As to `CS(=O)(=O)Nc1ccc(N/C=C2\C(=O)Nc3ccccc32)cc1`, the inhibition in test [1] is 3.76%; in test [2] it was 0.65%; in test [3] it was 12.1%; in test [4], -0.91%; in [5] it was 11.3%; in test [6], -0.15%. Further, the inhibition in test [7] was 3.63%; in test [8] it was -4.32%; in test [9] it was -0.23%; in test [10], 2.12%.

For `Cc1ccc(NC(=O)c2ccnc(N3CCCC3)c2)cc1-c1ccc(C(=O)NCC2CC2)cc1`, the inhibition in test [1] worked out at 2.5%; in [2], 3.64%; in test [3], 8.64%; in [4] it was 1.83%; in [5] it was 5.14%; in [6] it was 1.62%. The inhibition came to 3.81% in test [7], 9.41% in test [8], 7.36% in test [9] and 4.38% in [10].

On to `O=C1NC(=O)C(N2CCc3ccccc32)=C1c1ccc(Cl)cc1`, for which the inhibition came to 1.64% in test [1]; 6.82% in test [2]; 6.94% in test [3]; 5.14% in test [4]; 4.26% in [5]; 4.06% in [6]. The inhibition in test [7] is 6.47%; in test [8] it was -1.68%; in test [9] it was 7.33%; in test [10], 2.09%.

Regarding `CS(=O)(=O)CCNCc1nc(-c2ccc3ncnc(Nc4ccc(F)c(Cl)c4)c3c2)cs1`, the inhibition was 1.99% in test [1]; 4.29% in test [2]; 27.3% in test [3]; 3.57% in test [4]; 19.4% in test [5]; 0.48% in test [6]. The inhibition was found to be 4.95% in test [7], 3.54% in test [8], 9.65% in test [9] and 1.59% in test [10].

For the compound `CC1=C(C(=O)Nc2ccc3[nH]ncc3c2)C(c2ccc(F)cc2)NC(=O)N1` (stereo not given), the inhibition in test [1] is 1.52%; in [2], 2.06%; in [3], 2.69%; in [4] it was 0.99%; in test [5], 1.73%; in test [6] it was 1.43%. Moreover, the inhibition in test [7] was found to be 0.93%; in [8], 3%; in [9], 14.9%; in test [10], 1.49%.

Turning to `NC(=O)c1ccc(-c2nc(-c3ccccn3)c(-c3ccc4c(c3)OCO4)[nH]2)cc1`, the inhibition stood at 3.18% in test [1]; 2.23% in test [2]; 2.11% in [3]; 1.62% in test [4]; 3.18% in [5]; 1.67% in test [6]. In addition, the inhibition was 3.36% in [7], -4.12% in [8], 9.28% in test [9] and 2.51% in test [10].

As to `CCn1c(-c2nonc2N)nc2ccncc21`, the inhibition in test [1] is 0.42%; in test [2] it was 2.64%; in test [3], -1.88%; in [4], 1.5%; in test [5], -0.9%; in [6], 0.16%. For the same compound, the inhibition in [7] is -0.52%; in [8] it was 8.81%; in test [9] it was 2.41%; in test [10], -0.65%.

With `Nc1ncnc2occ(-c3ccc(NC(=O)Nc4cccc(C(F)(F)F)c4)cc3)c12`, the inhibition in [1] came to 47.1%; in test [2] it was 19.4%; in [3], 72.2%; in [4] it was 13.3%; in [5], 67.8%; in [6], 3.32%. Further, the inhibition in [7] turned out to be 31.6%; in [8], 3.03%; in test [9], 29%; in [10] it was 72.9%.

In the case of `COc1cc2c(cc1Nc1nc(N3CCc4ccccc43)c3cc[nH]c3n1)N(C(=O)CN(C)C)CC2`, the inhibition in [1] turned out to be 89.9%; in test [2], 1.75%; in test [3], 1.39%; in [4], 0.29%; in test [5], 1.23%; in [6], 1.28%. For the same compound, the inhibition was 0.11% in test [7], 2.24% in [8], -6.58% in [9] and -0.85% in [10].

For the compound `CC(C)=Cc1cccc2c1/C(=N/Nc1ccc(S(N)(=O)=O)cc1)C(=O)N2`, the inhibition amounted to 11.3% in [1]; 6.78% in [2]; 35.8% in test [3]; 5.19% in [4]; 29.9% in [5]; 0.25% in test [6]. Further, the inhibition in [7] is 3.48%; in [8] it was -0.76%; in test [9], 19.6%; in test [10], 7%.

In the case of `COc1ccc(COc2ccc(Cc3cnc(N)nc3N)cc2OC)cc1`, the inhibition in test [1] was -0.41%; in test [2], 0.58%; in [3], 0.33%; in [4], 0.18%; in test [5] it was 2.08%; in [6], 2.31%. For the same compound, the inhibition in test [7] amounted to 3.48%; in test [8], 2.14%; in [9], 5.98%; in test [10] it was 4.72%.

For the compound `NS(=O)(=O)c1cccc(-c2ccc3c(NC(=O)C4CC4)n[nH]c3c2)c1`, the inhibition in [1] was -0.78%; in [2], 1.09%; in [3], 1.65%; in test [4], 1.19%; in test [5], 1.05%; in [6], 0.89%. Further, the inhibition in test [7] was 1.03%; in test [8], -4.06%; in test [9], 3.16%; in test [10], 0.75%.

As to `O=C1NC(=O)C(c2ccccc2Cl)=C1Nc1cccc(O)c1`, the inhibition turned out to be 1.2% in test [1]; 5.68% in test [2]; 3.94% in [3]; 1.34% in test [4]; 2.65% in [5]; 1.63% in [6]. In addition, the inhibition in test [7] was 4.66%; in [8], 1.79%; in test [9], -0.4%; in test [10], 3.23%.
